Measured values from PubChem BioAssay AID743047 (Broad Institute, 2013).
Measured potencies and affinities stand elsewhere. Activity calls are given as the source filed them. No rule for the calls is given here.

assay: PAX5 activity inhibitors, dose response, selectivity assay for PAX8 inhibitor project, cell-based, plate reader, dry powder samples (AID 743047); details: cell-based PAX5 selectivity counter-screen; series mostly up to 50 µM

Q: Which outcome does the source give for `C[C@H](CO)N1C[C@H](C)[C@H](CN(C)C(=O)Nc2ccc(-c3cccs3)cc2)OCc2cnnn2CCCC1=O` here?
A: inactive

Q: With `C[C@H](CO)N1C[C@H](C)[C@@H](CN(C)Cc2ccc(-c3ccccc3)cc2)Oc2ccc(NC(=O)C3CC3)cc2CC1=O` as the compound, how does the outcome read?
A: inactive

Q: Which outcome does the source give for `N#C[C@H]1N[C@H](CO)[C@@H]1c1ccc(C#Cc2ccccc2F)cc1` here?
A: inactive

Q: Which outcome does the source give for `O=C(CCS(=O)(=O)c1ccccc1)Nc1nc2ccc(F)cc2s1` here?
A: inactive

Q: With `O=C1/C(=C/c2ccccc2F)SC(=S)N1CC(=O)N1CCCCC1c1cccnc1` (centres undefined) as the compound, how does the outcome read?
A: inactive

Q: For `CC1(C)CC(=O)c2sc(NC(=O)CCS(=O)(=O)c3ccccc3)nc2C1`, which outcome is on record?
A: inactive

Q: With `COc1ccc(S(=O)(=O)Nc2ccc3c(c2)CC(=O)N([C@@H](C)CO)C[C@@H](C)[C@@H](CN(C)Cc2ccc(-c4ccccc4)cc2)O3)cc1` as the compound, how does the outcome read?
A: inactive

Q: Which outcome does the source give for `O=C(CCCN1C(=O)/C(=C\c2cccc(Br)c2)SC1=S)Nc1cccnc1` here?
A: inactive

Q: With `Cc1ccc(-c2csc(NC3OC(=O)c4ccccc43)n2)cc1` (centres undefined) as the compound, how does the outcome read?
A: inactive

Q: For `CN(C[C@H]1N[C@@H](CO)[C@@H]1c1ccc(C2=CCCC2)cc1)C(=O)c1cccc(F)c1`, which activity change, negative = inhibition is on record?
A: 243% [at 8 µM] (inactive)

Q: With `CC(C)(C)c1nnc(NC(=O)CCS(=O)(=O)c2ccccc2)s1` as the compound, how does the outcome read?
A: inactive

Q: Which outcome does the source give for `COc1cc(/C=C2\SC(=S)N(CCC(=O)N3CCCCC3)C2=O)cc(OC)c1OC` here?
A: inactive

Q: With `COCC(=O)N1[C@H](CO)[C@H](c2ccc(-c3cccnc3)cc2)[C@@H]1C#N` as the compound, how does the outcome read?
A: inactive

Q: Which outcome does the source give for `COc1cccc2sc(N(CCCN(C)C)C(=O)CCS(=O)(=O)c3ccccc3)nc12` here?
A: inactive
